Rows were chosen to be rich in hits. Some 19% of all compounds tested hit in one or more screens of this group.
IL-1B inflam inh: qHTS for Inhibitors of Inflammasome Signaling: IL-1-beta AlphaLISA Primary Screen | hit rate 4.7% among 360,000 | AID 743279, 2014 | THP-1 LPS/ATP IL-1B secretion, AlphaLISA, 16 h; stronger effect = lower value | activity change, % at 57.5 µM; in the data active = activity change below about -50%; inconclusive = mostly about -30% to -49%
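Secreted IL-1B measured by AlphaLISA bead assay after 16 h compound exposure of THP-1 cells; compounds (final up to 57.5 uM) added 1 h before LPS (250 ng/mL) and ATP (1.25 mM) stimulation; lower signal means less secretion.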
HT1080NT lethal: qHTS for induction of synthetic lethality in tumor cells producing 2HG: qHTS for the HT-1080-NT fibrosarcoma cell line; Potency, µM (series often up to 46.1 µM), hits mostly cytotoxic; HT-1080-NT fibrosarcoma viability, CellTiter-Glo ATP luminescence, 48 h; hit rate 1.6% among 360,000;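 note: NT is the 2HG producing partner of a matched IDH1 knockdown line; nearly all actives have a fitted effect of over 55% in size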
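750 cells/well, RPMI + 5% FBS; 2 h settle, compound pin-transfer, 48 h at 37 degrees C. CellTiter-Glo 10 min RT, luminescence. Normalized to DMSO and media-only wells.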
TDP1 cell CPT: qHTS for Inhibitors of human tyrosyl-DNA phosphodiesterase 1 (TDP1): qHTS in cells in presence of CPT. chicken DT40 Tdp1-/-;hTDP1 cells + 20 nM CPT, ATP luminescence, 48 h. hit rate 12% among 420,000. Potency, µM (doses to about 46.2 µM), hits mostly inhibitors; note: nearly all actives have a fitted effect of over 55% in size
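Cell growth measured by CellTiter-Glo luminescence after a minimum 48 h, 37 C compound exposure with 20 nM CPT in Tdp1-knockout DT40 cells stably expressing hTDP1, seeded 400/well; qHTS titration format.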
HT1080 IDH1KD tx: qHTS for induction of synthetic lethality in tumor cells producing 2HG: qHTS for the HT-1080-IDH1KD cell line | HT-1080 IDH1 knockdown viability, ATP luminescence, 48 h | Potency, µM (highest dose often 46.1 µM), actives largely listed as cytotoxic | hit rate 2% among 360,000
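Knockdown cells (IDH1KD HT-1080) received compounds 2 h after plating at 750 cells/well and were kept 48 h at 37 °C in 5% FBS RPMI. A CellTiter-Glo luminescence read gave % activity for curve fitting.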
TDP1 cell noCPT: qHTS for Inhibitors of human tyrosyl-DNA phosphodiesterase 1 (TDP1): qHTS in cells in absence of CPT; hit rate 15% among 420,000; DT40 Tdp1-/- hTDP1 cells, no CPT, ATP luminescence, 48 h; AID 686978, 2013; Potency, µM (doses to about 46.2 µM), most hits filed as inhibitors; note: nearly all actives have a fitted effect of over 55% in size
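Camptothecin absent (DMSO only). Human TDP1-complemented DT40 knockout cells, 400 cells/well, 37 °C for minimum 48 hr; ATP measured via CellTiter-Glo, 30 min dark incubation, luminescence.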
Of the large screens only hits and unclear results are named; the others gave an inactive call. Unless noted, calls come from the whole dose curve; as a rule, active = well fitted curve in the direction sought with a large enough effect; inconclusive = small, poorly fitted or top-dose-only effect, or another doubt; inactive = no such curve, though single readings can be large; an effect the other way counts as inactive or inconclusive.

N#CC1=C(N)N2C(=C(C#N)C1c1cccc(Br)c1)Nc1ccccc12 (centres undefined)	IL-1B inflam inh -119, HT1080NT lethal inconclusive, TDP1 cell CPT 3.7µM, HT1080 IDH1KD tx inconclusive, TDP1 cell noCPT 3.3µM
COC(=O)c1c(NC(=O)Cc2ccccc2)sc(C)c1C	TDP1 cell noCPT inconclusive
COc1ccc(CNC(=O)CSc2nc(-c3ccccc3)cc(-c3cccs3)c2C#N)cc1	TDP1 cell CPT 15µM, TDP1 cell noCPT inconclusive
COc1ccc(C(=O)N(Cc2ccco2)Cc2cc3cc(C)ccc3[nH]c2=O)cc1OC	IL-1B inflam inh inconclusive, TDP1 cell CPT inconclusive, TDP1 cell noCPT 16µM
C/C(=N\NC(=O)c1ccc(-n2cnnn2)cc1)c1ccc(C)cc1	none
Cc1ccccc1OCC(=O)Nc1nnc(COc2ccccc2)s1	TDP1 cell noCPT inconclusive
Cc1ccc(C)c(N2CC(C(=O)Nc3cc(C)on3)CC2=O)c1 (centres undefined)	none
COc1ccc(OCCN2CCC(C(=O)NC(c3ccccn3)c3ccccc3OC)CC2)cc1 (centres undefined)	TDP1 cell CPT inconclusive
S=C(Nc1ccccc1Cl)NC1CC2CCCC(C1)N2C1CC1 (centres undefined)	TDP1 cell CPT inconclusive, TDP1 cell noCPT inconclusive
O=C(CN(Cc1ccco1)C(=O)Cn1nnc(-c2ccc(F)cc2)n1)NC1CCCC1	TDP1 cell CPT inconclusive, TDP1 cell noCPT inconclusive
CCOc1cc(/C=N/Nc2cc(C)nc(-n3nc(C)cc3C)n2)ccc1O	HT1080NT lethal 5.8µM, TDP1 cell CPT 2.6µM, HT1080 IDH1KD tx 5.8µM, TDP1 cell noCPT 2.3µM
Cc1cc(C)c2c(=O)cc(C(=O)Nc3ccc(S(=O)(=O)Nc4nc(C)cc(C)n4)cc3)oc2c1	TDP1 cell noCPT inconclusive (no result: IL-1B inflam inh, HT1080NT lethal, HT1080 IDH1KD tx)
Cc1c(N2CCCCC2)[nH]c2ccccc12	TDP1 cell CPT inconclusive, TDP1 cell noCPT 10µM
COCC(=O)N1CCC2(CC1)CN(C(=O)Nc1cccc(C#N)c1)C2	none (no result: IL-1B inflam inh, HT1080NT lethal, HT1080 IDH1KD tx)
Oc1ccc(-c2nc3ccccc3nc2-c2ccccc2)cc1	IL-1B inflam inh -65, TDP1 cell CPT inconclusive, TDP1 cell noCPT inconclusive
Cc1ccc(S(=O)(=O)NCCc2nnc3ccc(SCc4ccccc4C)nn23)cc1	TDP1 cell CPT 16µM, TDP1 cell noCPT 16µM (no result: IL-1B inflam inh, HT1080NT lethal, HT1080 IDH1KD tx)
C/C(=N\Nc1nc2ccccc2[nH]1)c1ccc2c(c1)OCCO2	IL-1B inflam inh -54.1, TDP1 cell CPT inconclusive, HT1080 IDH1KD tx inconclusive, TDP1 cell noCPT inconclusive
Cc1cccc(-n2nc([N+](=O)[O-])c(=NC3CCN(Cc4ccccc4)CC3)n2O)c1	TDP1 cell CPT 8.2µM, TDP1 cell noCPT 11.6µM
COCCNc1nc2c(c(=O)n(C)c(=O)n2C)n1Cc1cccc(C(F)(F)F)c1	TDP1 cell CPT 3.3µM, TDP1 cell noCPT 3.7µM
CCCCCNc1nc(NCCCO)c(C#N)c2c1CN(C)CC2	TDP1 cell CPT inconclusive, TDP1 cell noCPT inconclusive
CCOC(=O)C1=C(C)N=c2s/c(=C\c3ccc(O)c([N+](=O)[O-])c3)c(=O)n2C1c1ccccc1OC (centres undefined)	HT1080NT lethal inconclusive, TDP1 cell noCPT 18µM
COc1cc(OC)c(NC(=O)Nc2ccccc2OCc2cc(=O)n3cc(C)ccc3n2)cc1Cl	TDP1 cell CPT 8.2µM, TDP1 cell noCPT 9.2µM (no result: IL-1B inflam inh, HT1080NT lethal, HT1080 IDH1KD tx)
COc1cccc(CNS(=O)(=O)c2c(C)[nH]c(C)c2C(=O)N2CCCCC2)c1	TDP1 cell CPT 26µM, TDP1 cell noCPT inconclusive
CC1CCCCC1NC(=O)CSc1nc2ccccc2c(=O)n1Cc1ccco1 (centres undefined)	TDP1 cell CPT inconclusive
COc1cc(O)c(C(CCN2CCCCC2)c2ccc3c(c2)OCO3)c(OC)c1 (centres undefined)	IL-1B inflam inh -81.1, TDP1 cell CPT inconclusive, TDP1 cell noCPT inconclusive
O=C(c1ccc(Cl)cc1)N1CCN(S(=O)(=O)/C=C/c2ccccc2)CC1	IL-1B inflam inh inconclusive, TDP1 cell CPT inconclusive, TDP1 cell noCPT 21µM
CC(C)C1C(=O)N(Cc2cn(CC3CCCCC3)nn2)CCS(=O)(=O)N1Cc1ccc(-c2ccc(Cl)cc2)cc1 (centres undefined)	HT1080NT lethal inconclusive, TDP1 cell CPT 9.2µM, HT1080 IDH1KD tx inconclusive, TDP1 cell noCPT 7.31µM
Cc1c(C(=O)NCC2CCCO2)oc2ccc3c(c12)C(=O)CC(C)(C)O3 (centres undefined)	TDP1 cell noCPT inconclusive
O=S(=O)(c1ccc(Cl)cc1)N1CCc2ccccc21	TDP1 cell CPT inconclusive, TDP1 cell noCPT 14.6µM
CCOC(=O)C1CCN(C(=O)c2ccc3nc(-c4ccc(OC)cc4)c(-c4ccc(OC)cc4)nc3c2)CC1	TDP1 cell CPT inconclusive, TDP1 cell noCPT inconclusive
COc1cc(NC(=O)CCN2CCN(C/C=C/c3ccccc3)CC2)cc(OC)c1	TDP1 cell CPT inconclusive, TDP1 cell noCPT 20.6µM
CCOc1ccc(NC(=O)C2CCCN(c3ccc(Sc4ccc(C)cc4)nn3)C2)cc1 (centres undefined)	none (no result: IL-1B inflam inh, HT1080NT lethal, HT1080 IDH1KD tx)
Cc1ccc2[nH]c(=O)c(CN(C(=O)c3cccs3)c3ccccc3)cc2c1	TDP1 cell CPT inconclusive, TDP1 cell noCPT 16µM
COc1ccc(S(=O)(=O)N2c3ccccc3OCC2CC(=O)O)cc1 (centres undefined)	HT1080NT lethal inconclusive, TDP1 cell CPT inconclusive, HT1080 IDH1KD tx inconclusive, TDP1 cell noCPT 29.1µM
O=C(O)CSc1nc(-c2ccccc2)nc2c1oc1ccccc12	none
OCCN(Cc1ccccc1)Cc1cccc(C(F)(F)F)c1	none
CCOc1ccc(CCNC(=O)c2c(C)oc3ncnc(N4CCOCC4)c23)cc1	TDP1 cell CPT inconclusive (no result: IL-1B inflam inh, HT1080NT lethal, HT1080 IDH1KD tx)
Nc1ccc(Oc2ncccn2)cc1	TDP1 cell CPT inconclusive, TDP1 cell noCPT 23.1µM
Cc1ccc(-c2nc(NC(=O)CSc3nnc4scc(-c5ccccc5)n34)ns2)cc1	TDP1 cell CPT 18µM, TDP1 cell noCPT 21µM
C[C@@H]1CN([C@@H](C)CO)C(=O)CCCn2nncc2CO[C@H]1CN(C)S(=O)(=O)c1ccc(-n2cccn2)cc1	none
CCN(CC)S(=O)(=O)c1ccc(C)c(NC(=O)COC(=O)c2ccc(C)c(S(=O)(=O)N3CCOCC3)c2)c1	none
COc1ccc2[nH]c(C(=O)O)c(NS(=O)(=O)c3ccc(C)cc3C)c2c1	none
Cn1c(SCC(=O)OCC(=O)c2ccccc2)nnc1-c1cccs1	none
O=[N+]([O-])c1ccc(NCCNS(=O)(=O)c2ccccc2)c(C(F)(F)F)c1	HT1080NT lethal inconclusive, TDP1 cell CPT 26µM, HT1080 IDH1KD tx inconclusive, TDP1 cell noCPT 18µM
